PubChem BioAssay (Tox21)
Where “and” joins values, the source holds several entries; their conditions need not be identical. Equal entries are not always repeated. Some compounds were tested as several samples or in several runs, with calls that do not always agree. Calls of active or inactive are those of the source. Where a call stands in place of a potency, no number is given. Unless noted, calls come from the whole dose curve; as a rule, active = well fitted curve in the direction sought with a large enough effect in the repeat runs; inconclusive = weak or mixed curves; inactive = no such curve, though single readings can be large; an effect the other way counts as inactive or inconclusive.

Tests used:
[1] = qHTS assay to identify small molecule antagonists of the thyroid receptor (TR) signaling pathway - cell viability counter screen (AID 743064); note: nearly all actives have a fitted effect of over 50% in size; note: potency is the fitted concentration of half-maximal effect
Summary of the method: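 Viability of T3-stimulated (1 nM final) GH3.TRE-Luc cells is measured by CellTiter-Fluor fluorescence after 23.5 h compound exposure at 37 °C plus 30 min reagent incubation.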

[2] = target: Estrogen receptor (Homo sapiens) (UniProt P03372); assay: qHTS assay to identify small molecule antagonists of the estrogen receptor alpha (ER-alpha) signaling pathway (AID 743069; active = well fitted curve in the direction sought with a large enough effect in the signal ratio in the repeat runs, not every such curve was filed as active; inconclusive = weak or mixed curves, or effect the other way; inactive = no such curve, though single readings can be large or run the other way; the % refers to the signal ratio; note: potency is the fitted concentration of half-maximal effect)
Summary of the method: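 Estradiol-stimulated ER-alpha-UAS-bla HEK293 cells, 18 hr compound exposure at 37C. LiveBLAzer B/G substrate, 2 hr RT, fluorescence read.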

[3] = target: Estrogen receptor (Homo sapiens) (UniProt P03372); assay: qHTS assay to identify small molecule agonists of the estrogen receptor alpha (ER-alpha) signaling pathway (AID 743075; calls by dose curve;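 note: HEK293 GripTite cells with ER-alpha and UAS-driven beta-lactamase reporter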; note: potency is the fitted concentration of half-maximal effect)
[4] = target: Estrogen receptor (Homo sapiens) (UniProt P03372); assay: qHTS assay to identify small molecule agonists of the estrogen receptor alpha (ER-alpha) signaling pathway using the BG1 cell line (AID 743079); note: nearly all actives have a fitted effect of over 20% in size; note: potency is the fitted concentration of half-maximal effect
[5] = qHTS assay to identify small molecule antagonists of the estrogen receptor alpha (ER-alpha) signaling pathway using the BG1 cell line (AID 743080; calls by dose curve;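 note: BG1 cells stimulated with 17beta-estradiol alongside compound; nearly all actives have a fitted effect of over 25% in size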; note: potency is the fitted concentration of half-maximal effect)
Summary of the method: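 Readout is ONE-Glo luminescence, taken 30 min at room temperature after reagent addition, preceded by a CellTiter-Fluor viability read; BG1-Luc-4E2 cells had received compound and 17beta-estradiol for 21.5 h at 37 C.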

[6] = qHTS assay to identify small molecule antagonists of the estrogen receptor alpha (ER-alpha) signaling pathway using the BG1 cell line - cell viability counter screen (AID 743081);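 note: compound given together with 17beta-estradiol as the ER stimulus; nearly all actives have a fitted effect of over 45% in size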; note: potency is the fitted concentration of half-maximal effect
Aromatase (Homo sapiens) = Aromatase (Homo sapiens) (UniProt P11511); assay: qHTS assay to identify aromatase inhibitors (AID 743083); note: nearly all actives have a fitted effect of over 55% in size; note: potency is the fitted concentration of half-maximal effect
[7] = qHTS assay to identify aromatase inhibitors - cell viability counter screen (AID 743084);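 note: cells stimulated with testosterone during compound exposure; nearly all actives have a fitted effect of over 55% in size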; note: potency is the fitted concentration of half-maximal effect
[8] = qHTS assay to identify small molecule that activate the aryl hydrocarbon receptor (AhR) signaling pathway - cell viability counter screen (AID 743086); note: nearly all actives have a fitted effect of over 45% in size; note: potency is the fitted concentration of half-maximal effect
Summary of the method: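 HepG2-AhR-luc (HG2L7.5c1) cells, 4000/well, were preincubated 5 h at 37C, exposed to compound in qHTS format for 24 hr at 37C, then given CellTiter-Fluor for 30 min; viability was read as fluorescence in the reporter wells.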

[9] = target: Peroxisome proliferator-activated receptor gamma (Homo sapiens) (UniProt P37231); assay: qHTS assay to identify small molecule agonists of the peroxisome proliferator-activated receptor gamma (PPARg) signaling pathway (AID 743094; active = well fitted activation curve with a large enough effect in the signal ratio in the repeat runs, not every such curve was filed as active; inconclusive = weak or mixed curves, or effect the other way; inactive = no such curve, though single readings can be large or run the other way; the % refers to the signal ratio)
Summary of the method: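 Following 5 h plating at 37C, PPARg-bla HEK293H cells receive compound or DMSO for 17 h; fluorescence intensity is recorded after LiveBLAzer B/G loading for 1 h at room temperature.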

[10] = target: Peroxisome proliferator-activated receptor gamma (Homo sapiens) (UniProt P37231); assay: qHTS assay to identify small molecule antagonists of the peroxisome proliferator-activated receptor gamma (PPARg) signaling pathway (AID 743191; calls by dose curve; note: series mostly up to about 63 µM; nearly all actives have a fitted effect of over 30% in size)
Summary of the method: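 GeneBLAzer PPARg UAS-bla HEK293H cells carrying a UAS-driven beta-lactamase reporter were plated at 3000 cells/well, preincubated 5 h at 37C, then given compound for 17 h at 37C; LiveBLAzer B/G FRET substrate was read after 1 h at room temperature.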

[11] = qHTS assay to identify small molecule antagonists of the peroxisome proliferator-activated receptor gamma (PPARg) signaling pathway - cell viability counter screen (AID 743194); note: nearly all actives have a fitted effect of over 55% in size; note: potency is the fitted concentration of half-maximal effect
Summary of the method: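 PPARg-UAS-bla HEK293H cells were plated, rested 5 h at 37 C, then treated with compounds plus rosiglitazone (50 nM final) for 17 h at 37 C; viability was then read by CellTiter-Glo luminescence after 30 min at room temperature.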

[12] = qHTS assay for small molecule agonists of the antioxidant response element (ARE) signaling pathway (AID 743202; active = well fitted activation curve with a large enough effect in the signal ratio in the repeat runs, not every such curve was filed as active; inconclusive = weak or mixed curves, or effect the other way; inactive = no such curve, though single readings can be large or run the other way; the % refers to the signal ratio; note: potency is the fitted concentration of half-maximal effect)
Summary of the method: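 Compounds delivered in DMSO to ARE-bla HepG2 cells (2,000 cells/well, pre-incubated 5 h) and left 16 h at 37 C. LiveBLAzer B/G FRET substrate then added for 2 h at RT before fluorescence reading.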

[13] = qHTS assay for small molecule agonists of the antioxidant response element (ARE) signaling pathway - cell viability counter screen (AID 743203; calls by dose curve; note: nearly all actives have a fitted effect of over 55% in size; note: potency is the fitted concentration of half-maximal effect)
Summary of the method: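 Compounds in DMSO were pinned onto ARE-bla HepG2 cells plated 5 hrs earlier at 2,000 cells/well. Sixteen hours later at 37C/5% CO2, CellTiter-Glo was added and luminescence measured after 30 min at room temperature.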

[14] = qHTS assay for small molecule activators of the heat shock response signaling pathway - cell viability counter screen (AID 743209); note: nearly all actives have a fitted effect of over 50% in size; note: potency is the fitted concentration of half-maximal effect
Summary of the method: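 Counter screen for cytotoxicity in HeLa HSE-bla reporter cells. Treatment was 5 h at 37 C; viability was detected by luminescent ATP assay (CellTiter-Glo) in the same wells as the beta-lactamase read.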

[15] = qHTS assay for small molecule activators of the heat shock response signaling pathway (AID 743210; active = well fitted activation curve with a large enough effect in the signal ratio in the repeat runs, with a control signal flat, not every such curve was filed as active; inconclusive = weak or mixed curves; the % refers to the signal ratio; note: potency is the fitted concentration of half-maximal effect;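 for activation: HeLa cells with beta-lactamase reporter driven by heat shock elements; series mostly up to about 63 µM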)
Summary of the method: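 Reporter gene assay: HeLa cells stably bearing an HSE-bla construct, compound treatment 5 h at 37 C, LiveBLAzer substrate 2.5 h at RT, fluorescence intensity.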

[16] = qHTS assay to identify small molecule antagonists of the thyroid receptor (TR) signaling pathway (AID 743065); note: nearly all actives have a fitted effect of over 55% in size; note: potency is the fitted concentration of half-maximal effect
Summary of the method: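 GH3.TRE-Luc rat pituitary cells carrying two TR response elements driving luciferase were plated for 4 h, given compound plus 1 nM T3 (final), and incubated 23.5 h at 37 C. ONE-Glo luminescence measured reporter inhibition; CellTiter-Fluor fluorescence tracked cytotoxicity.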

[17] = tested on: thyroid hormone receptor (rat, GH3 cells); assay: qHTS assay to identify small molecule agonists of the thyroid receptor (TR) signaling pathway (AID 743066; calls by dose curve)
[18] = qHTS assay to identify small molecule antagonists of the estrogen receptor alpha (ER-alpha) signaling pathway - cell viability counter screen (AID 743074; calls by dose curve;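 note: HEK293 cells carrying ER-alpha-UAS-bla reporter stimulated with 17beta-estradiol; nearly all actives have a fitted effect of over 45% in size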; note: potency is the fitted concentration of half-maximal effect)
[19] = target: Aryl hydrocarbon receptor (Homo sapiens) (UniProt P35869); assay: qHTS assay to identify small molecule that activate the aryl hydrocarbon receptor (AhR) signaling pathway (AID 743085); note: nearly all actives have a fitted effect of over 15% in size; note: potency is the fitted concentration of half-maximal effect;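 for activation: HG2L7.5c1 human HepG2 liver cells with stably integrated DRE-driven firefly reporter; series mostly up to about 70 µM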
Summary of the method: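 A multiplexed format paired cell viability (CellTiter-Fluor fluorescence) with AhR-dependent luciferase output (ONE-Glo luminescence) in the same wells of HepG2 DRE-luc cells after 24 h compound exposure at 37C.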

Chain of Aryl hydrocarbon receptor (Homo sapiens) (P35869 whole entry, looked up): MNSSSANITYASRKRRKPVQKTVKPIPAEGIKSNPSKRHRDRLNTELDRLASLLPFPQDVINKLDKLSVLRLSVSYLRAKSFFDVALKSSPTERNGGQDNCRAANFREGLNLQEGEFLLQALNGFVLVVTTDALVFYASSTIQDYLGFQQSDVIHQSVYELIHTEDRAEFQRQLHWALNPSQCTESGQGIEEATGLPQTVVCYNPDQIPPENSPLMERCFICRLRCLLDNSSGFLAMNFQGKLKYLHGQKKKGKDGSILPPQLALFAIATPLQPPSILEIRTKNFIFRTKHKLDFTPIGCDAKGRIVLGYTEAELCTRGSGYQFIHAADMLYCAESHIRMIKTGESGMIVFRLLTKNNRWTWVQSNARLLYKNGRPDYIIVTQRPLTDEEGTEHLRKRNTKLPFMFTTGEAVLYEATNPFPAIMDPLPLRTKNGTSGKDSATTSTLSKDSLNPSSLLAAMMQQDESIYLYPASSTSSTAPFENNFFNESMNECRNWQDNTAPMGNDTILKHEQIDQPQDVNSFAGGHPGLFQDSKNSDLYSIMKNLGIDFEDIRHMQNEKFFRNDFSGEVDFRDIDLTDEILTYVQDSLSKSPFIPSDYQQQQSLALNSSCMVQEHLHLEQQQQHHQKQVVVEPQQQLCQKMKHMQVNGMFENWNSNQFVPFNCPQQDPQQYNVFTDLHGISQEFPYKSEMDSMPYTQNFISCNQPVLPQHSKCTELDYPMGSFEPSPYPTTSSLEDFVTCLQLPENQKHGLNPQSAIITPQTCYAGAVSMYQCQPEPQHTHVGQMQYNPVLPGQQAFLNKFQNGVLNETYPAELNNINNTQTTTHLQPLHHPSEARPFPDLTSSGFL
Chain of Aromatase (Homo sapiens) (P11511 whole entry, looked up): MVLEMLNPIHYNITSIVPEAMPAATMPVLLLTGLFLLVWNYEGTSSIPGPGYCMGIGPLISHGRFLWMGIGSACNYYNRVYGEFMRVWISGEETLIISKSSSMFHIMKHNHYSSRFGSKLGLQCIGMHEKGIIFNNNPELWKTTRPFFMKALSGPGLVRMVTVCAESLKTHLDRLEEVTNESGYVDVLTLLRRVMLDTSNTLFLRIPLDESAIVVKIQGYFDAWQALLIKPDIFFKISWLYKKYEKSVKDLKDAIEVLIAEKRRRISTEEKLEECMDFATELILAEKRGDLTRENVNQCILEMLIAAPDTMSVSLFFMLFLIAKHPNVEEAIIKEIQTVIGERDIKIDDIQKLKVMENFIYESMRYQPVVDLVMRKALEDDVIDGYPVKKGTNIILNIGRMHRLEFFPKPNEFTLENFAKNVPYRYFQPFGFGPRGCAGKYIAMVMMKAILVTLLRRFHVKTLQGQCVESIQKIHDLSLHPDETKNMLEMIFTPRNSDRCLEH
Chain of Peroxisome proliferator-activated receptor gamma (Homo sapiens) (P37231 whole entry, looked up): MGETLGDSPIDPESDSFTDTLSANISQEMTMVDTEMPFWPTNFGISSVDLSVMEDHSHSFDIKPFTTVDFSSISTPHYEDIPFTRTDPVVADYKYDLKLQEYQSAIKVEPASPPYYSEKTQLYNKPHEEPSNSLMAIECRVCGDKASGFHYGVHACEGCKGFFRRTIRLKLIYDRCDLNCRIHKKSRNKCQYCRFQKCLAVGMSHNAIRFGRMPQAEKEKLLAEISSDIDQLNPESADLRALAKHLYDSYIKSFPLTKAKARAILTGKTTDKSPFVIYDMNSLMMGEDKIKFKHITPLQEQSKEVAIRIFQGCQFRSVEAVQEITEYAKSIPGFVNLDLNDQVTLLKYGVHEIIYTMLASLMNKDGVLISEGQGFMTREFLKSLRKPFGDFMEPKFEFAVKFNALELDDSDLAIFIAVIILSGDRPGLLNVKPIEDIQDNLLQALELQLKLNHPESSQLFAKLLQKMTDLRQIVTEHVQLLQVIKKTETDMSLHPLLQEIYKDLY
Chain of Estrogen receptor (Homo sapiens) (P03372 whole entry, looked up): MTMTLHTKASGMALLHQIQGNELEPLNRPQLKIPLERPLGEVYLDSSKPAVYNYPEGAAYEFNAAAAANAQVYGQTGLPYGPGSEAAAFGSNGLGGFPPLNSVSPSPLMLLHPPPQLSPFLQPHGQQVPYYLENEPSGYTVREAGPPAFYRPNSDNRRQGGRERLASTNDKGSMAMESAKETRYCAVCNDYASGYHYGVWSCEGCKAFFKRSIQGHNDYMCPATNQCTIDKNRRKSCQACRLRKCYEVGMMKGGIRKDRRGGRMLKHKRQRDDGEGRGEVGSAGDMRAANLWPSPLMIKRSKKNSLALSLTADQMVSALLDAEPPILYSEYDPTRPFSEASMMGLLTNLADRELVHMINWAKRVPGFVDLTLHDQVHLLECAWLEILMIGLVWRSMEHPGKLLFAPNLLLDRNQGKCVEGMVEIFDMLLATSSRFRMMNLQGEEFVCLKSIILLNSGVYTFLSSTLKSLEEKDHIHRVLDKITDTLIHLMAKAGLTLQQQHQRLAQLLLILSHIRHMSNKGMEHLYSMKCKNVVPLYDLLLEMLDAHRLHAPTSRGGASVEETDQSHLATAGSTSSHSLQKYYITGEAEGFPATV

SMILES	Potency [1]	Potency [2]	Potency [3]	Potency [4]	Potency [5]	Potency [6]	Potency (Aromatase (Homo sapiens))	Potency [7]	Potency [8]	Potency [9]	Potency [10]	Potency [11]	Potency [12]	Potency [13]	Potency [14]	Potency [15]	Potency [16]	Potency [17]	Potency [18]	Potency [19]
OCCN1CCNCC1	inactive	inactive	inactive	inactive	inactive	inactive	inactive	inactive	inactive	inactive	inactive	inactive	inactive	inactive	inactive	inactive	–	–	–	–
Oc1c(Cl)cc(Cl)cc1Sc1cc(Cl)cc(Cl)c1O	–	6.93 µM [inconclusive] (active) and 1.77 µM [inconclusive] (active)	inactive	–	–	inactive	21.1 µM (active) and 15.4 µM (active) and 17.5 µM (active)	–	inactive	–	–	–	–	–	43.8 µM (active) and 49 µM (active) and inactive	inactive	8.63 µM (active) [middle of 4 runs]	inactive	21.9 µM (active) and 44.4 µM (active) and 27.5 µM (active)	–
NC(=Nc1ccccc1)Nc1ccccc1	–	inactive	inactive	–	–	–	21.1 µM (active)	inactive	6.11 µM (active)	inactive	inactive	inactive	13.3 µM (active)	–	inactive	inactive	inactive	inactive	inactive	inactive and 19.3 µM (active)
c1ccc2c(c1)-c1cccc3c1c-2cc1ccccc13	–	–	–	inactive	–	inactive	inactive	inactive	inactive	–	–	inactive	1.34 µM (active)	inactive	–	–	–	–	inactive	8.43 µM (active) and 6.86 µM (active)
CCN(CC)c1ccc2c(C)cc(=O)oc2c1	–	–	–	inactive	inactive	–	inactive	–	–	–	–	inactive	–	inactive	–	31.1 µM (active)	–	inactive	49.4 µM (active) and inactive	–
O=C(O)c1cc(Cl)cc(Cl)c1	–	inactive	inactive	inactive	–	inactive	inactive	inactive	inactive	inactive	–	inactive	inactive	inactive	inactive	inactive	inactive	inactive	inactive	inactive
CC[C@@H](N)CO	–	inactive	inactive	inactive	inactive	inactive	inactive	inactive	inactive	inactive	–	inactive	inactive	inactive	–	inactive	inactive	inactive	inactive	inactive
CC1COc2c(N3CCN(C)CC3)c(F)cc3c(=O)c(C(=O)O)cn1c23 (stereo not given)	–	–	–	–	–	inactive	inactive	inactive	inactive	inactive	inactive	inactive	inactive	inactive	inactive	inactive	inactive	inactive	inactive	inactive
CCCCCCCCCCCCCC[P+](CCCC)(CCCC)CCCC	2.16 µM (active) and 2.17 µM (active)	21.9 µM [cytotoxic] (active)	–	–	6.82 µM (active) and 4.86 µM (active)	17.1 µM (active) and 15.4 µM (active)	7.65 µM (active) and 6.11 µM (active)	17.1 µM (active) and 19.3 µM (active)	68.2 µM (active) and 54.5 µM (active)	–	–	3.45 µM (active) and 3.47 µM (active)	–	15.3 µM (active) and 10.9 µM (active)	6.88 µM (active) and 13.8 µM (active)	–	–	–	3.45 µM (active) and 8.71 µM (active)	–
COC(c1ccccc1)(c1ccccc1)[C@H](Oc1nc(C)cc(C)n1)C(=O)O	–	–	–	–	–	–	inactive	inactive	inactive	inactive	inactive	inactive	inactive	inactive	–	inactive	inactive	inactive	inactive	inactive
CCCOC(=O)c1cc(O)c(O)c(O)c1	–	–	9.52 µM [inconclusive] (active) and 19.4 µM [inconclusive] (active) and 61.6 µM [inconclusive] (active)	26.6 µM (active) and inactive	–	inactive	inactive	–	inactive	inactive	–	inactive	15.3 µM (active)	inactive	–	inactive	inactive	inactive	inactive	4.22 µM (active) and inactive
CC(C)CCOCc1ccccc1	inactive	inactive	inactive	inactive	inactive	inactive	inactive	inactive	inactive	inactive	inactive	inactive	inactive	inactive	–	inactive	–	–	inactive	–
CC(=O)CC(=O)Nc1ccc2[nH]c(=O)[nH]c2c1	–	inactive	inactive	inactive	–	inactive	inactive	inactive	inactive	inactive	inactive	inactive	inactive	inactive	inactive	inactive	inactive	inactive	inactive	inactive
